The subject of this test is VDR:RXRa (NR concentration 270 nM, RXRa partner concentration 90 nM). The test can be described thus: PBM binding z-score (relative to random genomic background probes); higher = stronger binding; sequences stand for … in GC…GCGATTGACAGCGTAGAATGAAGG
How it is done:
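Protein-binding microarray (Agilent 4x180K custom design, double-stranded 60-nt probes: 5' GC cap, 34-nt variable region, 24-nt constant primer region; full probe sequence given). Purified or IVT nuclear receptor:RXRα heterodimers (3:1 NR:RXRα, mostly 270:90 nM) or homodimers were incubated for 1 h in PBS with 2% milk and no ligand, then detected with Alexa488 antibodies. Fluorescence from o1-orientation probes (~5 replicates averaged) was converted to z-scores against 500 random hg19 background probes. Variable regions are seed direct-repeat (DR0–DR5) sites, all their single-nucleotide variants and half-site ablations.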
Take ACAGACAGGTGAGTGCAGGTAACTCAGCTGGACG: the PBM binding z-score was -0.127.

TGAATGAGGTTAAAGATCATGGAACGTGGCGTCG registered a PBM binding z-score of 2.05. The figure for GGACCGAGGGCAAGTTGATAGCAGAGTTTGATGG is 0.844; for TCGAGTAGGTTAGGCGCATTCAGAATGGCGTCGA it is -0.563. CTCGAAAGGTAGTGCTCAGGTGAGTATACCAAAC: the PBM binding z-score was -0.361. As for TCATATAGGTAAACAGGCGAAAGTCCGTAAGTTA, the PBM binding z-score was determined as 1.13. Sequence CATACAGGGTCAGCTTGGCCAGAGTAGGGACGGC gave a PBM binding z-score of 2.81. As to CCTTACGGGTCACTGACAGGTTTTAGCATTTGGA, the PBM binding z-score came to 3.31. On to AGAATGAGGATATACGTAGATCAGGGAAGAAAGT, for which the PBM binding z-score is -0.427. The figure for TGAGACAGGTGAAGGTAACTCAGGTACGCAGTCG is -0.109; for CAGCCTCGGTCAGGGCCAGTATAGGAGGAACGTT it is -0.628. For the sequence AGATCGAGGGCACGCTGAGTTGATAGCAGAGTAG, the PBM binding z-score was found to be 1.85.

As to CCTACTCGGCCATCAGGTCATTGATATCAACGTT, the PBM binding z-score was 2.37. For the sequence ATCGAAAGGTTGAGGTGAGTATAGAGAAAGGGAA, the PBM binding z-score is 0.543. Sequence TCGAGTAGGTTACCAATGGCGCATTCAGCTTTCT gave a PBM binding z-score of 0.111. The figure for GTACCAAGGTGAATAGGCCGTTGATGAGTAGGCG is -0.0408; for CCTCGGAGGACAAGAGGAGGTCAGAGCTGCCAGA it is 1.48. TCATATAGGTACAAGGTGAAAGTCGGTGTGGTAA showed a PBM binding z-score of 1.22. In turn, CCTAGGTGGTCAAGGTCACACACGCTATAGGTAC had a PBM binding z-score of 4.76. For GCTATTAGTTGAAAGGGCAACGGAATGATTCTCG, the PBM binding z-score is 0.383.

Sequence GCTGCTAGGTCAGGTTGGTCAGCTACCGGGTACG registered a PBM binding z-score of 0.397. With CCTTACGGGTCACTCCAGGTTAGAGCATCGGAGT, the PBM binding z-score was 3.65. The result for CCTTACGGGTCACGAGCTTATAGCACGACGAGCG reads 3.95; that for ATATGTAGGTTACATCCGGGTCATGCAGGCTATG, 3.8; that for CCTTACGGGTCACTGGCAGGTTATAGCATTTGGA, 3.81.

Turning to CCTAGTTGGTCAGGAGGTCTCACACCGGATATGA, the PBM binding z-score stood at 0.189. As to CAAACTTGGTCAAAGGTCAAAGTCGAGCCAACCA, the PBM binding z-score turned out to be 5.59. Sequence AGAACGAGGGCACGCTGAGTAGATAGCAGAGTAG yielded a PBM binding z-score of 0.928. TCTAGTAGGTTAGGGGCATTCAGAATGGCGTCGA returned a PBM binding z-score of 1.04.

Consider TCGAGTAGGTTACCAATGCGGCATTCAGCTTTCT, for which the PBM binding z-score was -0.196. As for TTTATTAGTTGAAGGGCAACCGACGAGTCCGTTT, the PBM binding z-score stood at 1.17. In turn, GCTGCTAGGGCAACTGATGGTCAGCTAAAGCTCG showed a PBM binding z-score of -0.881. ACTTACGGGTCAACGAGGTTATACCACGCGTATA registered a PBM binding z-score of 7.92.

TGAATGAGGTTAAAGATAAGGGAACGTGGCGTCG displayed a PBM binding z-score of 1.36. The figure for TAGCCTAGGTCATTCAGGGGCCCGTATAGAAAGC is 2.51; for AGTCAAAGTTCAGGACGAGGTGACGTAAAGCACG it is 3.27. The figure for TCATATAGGTAAAGAGGTGAAAGTCCGTAAGTTA is 1.45; for CGTCCAAGGTCTGAGAGGTCAGTGAATGCCGAGT it is 3.29; for TCTGCTAGGCCAGTTGGTCAGCTAACGAGCTGCC it is -0.797. Sequence AGTCAAATTTCAGGACGAGGTAACGTAAAGCACG came in with a PBM binding z-score of -0.0744.

The values are drawn from the supplement of paper PMC6555819.
